Experimental data from PubChem BioAssay AID1117319 (Southern Research Institute, 2015).
The whole screen tested about 260,000 compounds, of which about 1,500 (0.58%) were called active. Inconclusive results (about 5%) are left out.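 The calls were made as follows: active = inhibition above a set limit at one or more doses, reproduced on every date tested; inconclusive = results disagree between test dates, or hit never tested in dose response; inactive = the rest.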 Only a sample is shown. Entries with a potency or affinity are not part of this list.

Molecular target: Virion infectivity factor (Human immunodeficiency virus type 1 group M subtype B (isolate BH10)) + Virion infectivity factor (Human immunodeficiency virus type 1 group M subtype B (isolate BRU/LAI)) + Virion infectivity factor (Human immunodeficiency virus type 1 group M subtype B (isolate PCV12)) + Virion infectivity factor (Human immunodeficiency virus type 1 group M subtype B (isolate HXB2)) + DNA dC->dU-editing enzyme APOBEC-3G (Homo sapiens) (UniProt P69720+P69721+P69722+P69723+Q9HC16)
Assay: HIV-1 Vif–A3G interaction blockers – biochemical, TR-FRET, GST-Vif 1-94, biotin-A3G peptide, dose response retest, primary screen (AID 1117319);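 also: Vif residues 1-94 fused to GST binding biotinylated APOBEC3G peptide 110-148; 0% = full assay without inhibitor and 100% = GST in place of GST-Vif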
Conditions: TR-FRET GST-Vif / biotin-A3G peptide binding; active compounds read high

inhibition, inactive:
Cc1c(Cl)ccc2c1NC(=O)[C@]21[C@@H]2C(=O)N(Cc3ccccc3)C(=O)[C@@H]2[C@@H]2CCCN21 2.38%
Cc1cc(Cl)c2c(c1)[C@]1(C(=O)N2)[C@@H]2C(=O)N(Cc3ccccc3)C(=O)[C@@H]2[C@@H]2CCCN21 28.3%
O=C(Cc1n[nH]c(=O)c2ccccc12)OCC(=O)c1ccc(F)c(F)c1 -13.4%
Cc1cc(NC(=O)Nc2ccc(F)cc2F)n(C)n1 -0.16%
C#CCN(C[C@H]1[C@H](OC(=O)Nc2c(C)noc2C)[C@H](OC(=O)Nc2c(C)noc2C)C[C@@H](C(=O)OC)[C@H]1C(=O)OC)S(=O)(=O)c1ccc(C)cc1 1.23%
COc1ccccc1C(=O)N(CCN(C)C)c1nc2cc(C)cc(C)c2s1 -1.26%
Cc1nc(NC(=O)COC(=O)/C=C/c2ccco2)c(Cl)cc1Cl 20.2%
Cc1c(Cl)cnc(NC(=O)COC(=O)/C=C/c2ccco2)c1Cl 19.7%
CCC1CCCCN1C(=O)CSc1nnc(N)s1 (stereo unspecified) -4.63%
O=C(NCC(c1ccco1)N1CCc2ccccc2C1)c1ccc(F)cc1 (stereo unspecified) -9.45%
COc1ccc(CCNC(=O)/C=C/C(=O)O)cc1 14.3%
O=C(/C=C/c1ccco1)NCCc1ccccc1 0.33%
CCC1(C)Cc2nc3sc(C(=O)O)c(N)c3cc2CO1 (stereo unspecified) 32.8%
CC1(C)Cc2nc3sc(C(=O)NCCCO)c(N)c3cc2CS1 -0.06%
COc1ccc(-c2ccc3c(c2)C2CC3CCN2C(=O)C(C)(C)C)cc1 (stereo unspecified) -6.26%
COc1ccc(Cc2nnc(SCC(=O)NC(C)c3ccccc3)o2)cc1 (stereo unspecified) 8.9%
CCOC(=O)C1(CC)NC(c2ccco2)C2C(=O)N(CC)C(=O)C21 (stereo unspecified) 0.75%
CCOC(=O)C1(C)NC(c2ccco2)C2C(=O)N(C)C(=O)C21 (stereo unspecified) 2.73%
CCOc1ccccc1NC(=O)c1cc2ccccc2oc1=O 5.96%
O=C(Nc1ccccc1)c1ccccc1N=Cc1ccccc1O -0.3%
O=c1[nH][nH]cc1C=Nc1ccccc1O 1.21%
Cc1cccc(NC(=O)Cn2cnc3c(oc4ccccc43)c2=O)c1 4.28%
CCCCn1c(SCC(N)=O)nnc1-c1ccco1 3.37%
c1ccc(OCCCCN2CCOCC2)cc1 16.5%
CCOC(=O)N1CC=C2C(C#N)=C(N)C(C#N)(C#N)[C@H](c3ccsc3)[C@H]2C1 9.32%
CC(C)(C)OC(=O)N1CC=C2C(C#N)=C(N)C(C#N)(C#N)C(c3cccs3)C2C1 (stereo unspecified) 5.47%
